The text below walks through data of PubChem BioAssay AID1851 (National Center for Advancing Translational Sciences (NCATS), 2009).

Molecules are shown by their SMILES. Screen size: about 16,000 compounds; about 5,700 (36%) were called active. Not shown: some 24% with an inconclusive outcome. The call rests on the fitted dose curve; in most records, active means well fitted curve in the direction sought with a large enough effect; inconclusive means small, poorly fitted or top-dose-only effect, or effect the other way; inactive means no such curve, though single readings can be large or run the other way. The list shows a part of the results.
On the % scale 0 is the no-effect control and ±100 the full control effect.

In the test the target is Cytochrome P450 1A2 (Homo sapiens) (UniProt P05177). Description: Cytochrome panel assay with activity outcomes. The following applies: recombinant CYP, pro-luciferin dealkylation, luminescence, p450-cyp1a2; series mostly up to 57.1 µM.
Sequence of Cytochrome P450 1A2 (Homo sapiens) (P05177 whole entry, looked up): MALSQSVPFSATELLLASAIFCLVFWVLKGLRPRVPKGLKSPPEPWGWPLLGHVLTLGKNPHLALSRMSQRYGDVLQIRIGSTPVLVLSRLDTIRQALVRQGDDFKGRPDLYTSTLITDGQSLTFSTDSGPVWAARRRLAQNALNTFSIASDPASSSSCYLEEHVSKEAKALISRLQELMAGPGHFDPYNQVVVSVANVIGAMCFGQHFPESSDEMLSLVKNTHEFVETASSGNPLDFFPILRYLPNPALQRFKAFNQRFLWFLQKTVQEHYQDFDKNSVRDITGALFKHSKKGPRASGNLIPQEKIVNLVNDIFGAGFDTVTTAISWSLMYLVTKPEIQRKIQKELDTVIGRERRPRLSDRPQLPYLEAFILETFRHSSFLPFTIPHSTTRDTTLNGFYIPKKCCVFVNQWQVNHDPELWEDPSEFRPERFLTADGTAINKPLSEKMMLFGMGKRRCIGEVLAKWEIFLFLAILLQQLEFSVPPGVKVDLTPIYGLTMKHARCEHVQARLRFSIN
For the compound `COc1ccc(OC)c(-c2cc(C(=O)O)c3cc4ccccc4cc3n2)c1`, the activity, negative = inhibition is -21.4% [at 2.29 µM] (inactive).

With `CNC(=O)c1ccc(-c2sc3nc(N4CCOCC4)c4c(c3c2N)CC(C)(C)OC4)o1`, the AC50 (usually the midpoint of the concentration-response curve, whichever way the signal moves) was “inactive”.

On to `[Li+]`, for which the AC50 entry is “inactive”.

In the case of `Cc1ccc(C(=O)O/N=C\c2ccc(N3CCCCC3)c([N+](=O)[O-])c2)cc1`, the AC50 is 0.251 µM (active).

With `COC(=O)c1cc(C#N)c(Oc2ccc(OC)cc2)nc1C`, the concentration at half-maximal activity (AC50) was 4.47 µM (active).

For the compound `CN(CC(=O)O)Cc1oc(CO)cc(=O)c1O`, the activity, negative = inhibition was -18.3% [at 11.4 µM] (inactive).

Consider `CC(=O)Nc1ccc(S(=O)(=O)N2CCN(c3nc(NC4CCCC4)c4ccccc4n3)CC2)cc1`, for which the AC50 result was “inactive”.

Take `O=C1Cc2c([nH]c3ccc(Br)cc23)-c2ccccc2N1`: the concentration at half-maximal activity (AC50) was 0.158 µM (active).

Turning to `CC[C@H](Cc1c(I)cc(I)c(N)c1I)C(=O)O`, the AC50 was 12.6 µM (active).

As for `N#CC(C#N)=CNCCN1CCN(C=C(C#N)C#N)CC1`, the activity, negative = inhibition is -15.4% [at 2.29 µM] (inactive).

With `Nc1nc2c(nc(Br)n2[C@@H]2O[C@H]3COP(=O)(O)O[C@@H]3[C@H]2O)c(=O)[nH]1`, the AC50 result was “inactive”.

For `COc1ccc(CNc2ncncc2-c2ccccc2C)c(OC)c1`, the AC50 was 10 µM (active).

For `COc1ccc2[nH]cc(CCNc3cc(-c4ccc(C(=O)N(C)C)cc4)ncn3)c2c1`, the AC50 is 20 µM (active).

On to `Cc1cc(-c2c(C)[nH]n(-c3ccccc3)c2=O)n(-c2ccccc2)n1`, for which the AC50 entry is “inactive”.

Take `COC(=O)c1cccc(NC(=O)CCCOc2ccccc2)c1`: the concentration at half-maximal activity (AC50) is 0.891 µM (active).

Turning to `O=C(NC(NCc1ccccc1)C(Cl)(Cl)Cl)c1cccnc1` (centres undefined), the AC50 result is “inactive”.

For the compound `O=C(c1ccccc1)c1c[nH]c(C(=O)NCc2cccnc2)c1`, the AC50 is 3.55 µM (active).

`CC1(C)Oc2ccc(NC(=O)c3ccco3)cc2O1`: the AC50 was 5.01 µM (active).

As for `COc1ncc2nc(-c3cc(F)cc(F)c3)c(=O)n(C)c2n1`, the AC50 is 2 µM (active).

Take `CCC(=O)Nc1ccc(NC(=O)CSc2nnnn2-c2cccnc2)cc1C`: the AC50 result was “inactive”.

Regarding `CCOC(=O)C1CCN(Cc2cnc(Oc3ccc(OC)cc3)s2)CC1`, the AC50 result was “inactive”.

Turning to `O=C(Cc1ccc2c(c1)CCCC2)Nc1ccccc1Br`, the concentration at half-maximal activity (AC50) was 11.2 µM (active).

As to `CCSc1ncc(/C=N/Nc2ccc(F)cc2)n1C`, the AC50 is 2.82 µM (active).

As to `Fc1ccc(-c2ccnc3nc(N4CCOCC4)nn23)cc1`, the AC50 is 10 µM (active).

Turning to `CCOc1ccc(N2C(=O)CS/C2=N/NC(=O)COc2ccc3ccccc3c2)cc1`, the half-maximal activity concentration (AC50) was 14.1 µM (active).

Regarding `O=c1c[n+](CCCC[n+]2cc(=O)o[nH]2)[nH]o1`, the activity, negative = inhibition is 2.3% [at 11.4 µM] (inactive).

On to `CO/N=C\C[C@@H]1C=C[C@H](OC(C)=O)[C@H](COC(C)=O)O1`, for which the activity, negative = inhibition is -9.17% [at 11.4 µM] (inactive).

Regarding `CC1CCN(C(=O)CSc2nc3cccnc3n2C)CC1`, the AC50 is 20 µM (active).

`COc1cc(C(=O)NCc2cccc3ccccc23)cc(Cl)c1OC`: the concentration at half-maximal activity (AC50) was 10 µM (active).

Regarding `C[C@H](N)C1CCC(C(=O)Nc2ccncc2)CC1` (some centres undefined), the AC50 result is “inactive”.

Regarding `O/N=C/c1cc(Cl)ccc1OCc1cccc2ccccc12`, the AC50 was 0.112 µM (active).

As for `COc1ccc(C(=O)NC2CCN(C(=S)Nc3cccc(C)c3)CC2)cc1`, the AC50 entry is “inactive”.

For the compound `CCOC(=O)Nc1ccc(S(=O)(=O)NCc2ccccc2)cc1`, the AC50 result is “inactive”.

With `Cc1cnc(CNc2ncnc3ccc(-c4ccccc4Cl)cc23)cn1`, the AC50 was 6.31 µM (active).

On to `O=C(OCc1nnc(-c2ccccc2)o1)c1ccc2c(c1)OCCO2`, for which the concentration at half-maximal activity (AC50) was 2.51 µM (active).

On to `CC1CN(C(=O)c2cc3c(s2)CCC3)CC(C)O1` (centres undefined), for which the AC50 is 12.6 µM (active).

In the case of `Cc1ccc(Cn2cccc(NC(=O)NCc3ccccc3)c2=O)cc1`, the AC50 entry was “inactive”.

Take `Cc1c(C)c(C)c(CC2(C)CSC2)c(CC2(C)CSC2)c1C`: the activity, negative = inhibition is -16.1% [at 11.4 µM] (inactive).

Regarding `Cn1c(=O)c(-c2ccc(F)cc2)nc2cnc(Oc3ccccc3)nc21`, the AC50 was 0.316 µM (active).

Regarding `COC(=O)Cn1c(=N)n(CCN2CCCCC2)c2ccccc21`, the AC50 result is “inactive”.

In the case of `C[C@H](NC[C@H](O)CP(=O)(O)Cc1ccccc1)c1ccc(Cl)c(Cl)c1`, the AC50 result was “inactive”.

For the compound `CCNc1ncc2ncc(=O)n(Cc3ccc(F)cc3)c2n1`, the concentration at half-maximal activity (AC50) was 1 µM (active).

For the compound `Cc1ccc(C(=O)COC(=O)c2ccccc2N2C(=O)C3C4CCC(C4)C3C2=O)cc1C` (centres undefined), the AC50 entry is “inactive”.

Consider `CC(N)=NCc1cccc(CN)c1`, for which the AC50 result is “inactive”.

For `CC(C)C(NS(=O)(=O)c1cccs1)C(=O)NCCN1CCN(c2ccccc2)CC1` (centres undefined), the AC50 entry is “inactive”.

In the case of `Cc1cc(C(=O)OC2CCOC2=O)c2ccccc2n1` (centres undefined), the concentration at half-maximal activity (AC50) is 2.82 µM (active).

`Cc1ccc(C)c(N(CC(=O)NC2CCCC2)C(=O)c2cc3cc4cccc(C)c4nc3s2)c1`: the AC50 entry is “inactive”.

Consider `Cc1ccc(S(=O)(=O)N[C@@H]2COC(=O)C/C=C\[C@H](C)COC(=O)N[C@@H](C)C(=O)C/C=C\[C@H]2C)cc1`, for which the activity, negative = inhibition was -0.145% [at 11.4 µM] (inactive).

Regarding `CCN1CCCC1CNC(=O)C(=O)Nc1ccccc1OC` (centres undefined), the AC50 result was “inactive”.

In the case of `COc1cccc(C(=O)NCCN2CCOCC2)c1`, the AC50 entry was “inactive”.

As to `CCSc1nnc(NC(=O)C(C(F)(F)F)C(F)(F)F)s1`, the half-maximal activity concentration (AC50) is 15.8 µM (active).

As to `CN(C)c1ncc2ncc(=O)n(C3CC3)c2n1`, the half-maximal activity concentration (AC50) is 3.16 µM (active).

In the case of `COCCNc1ncnc2ccc(-c3cccc(OC)c3)cc12`, the half-maximal activity concentration (AC50) is 0.794 µM (active).

For `CSc1ccc(NC(=O)NCCN2CCc3ccccc3C2)cc1`, the AC50 was 14.1 µM (active).

For `CC(C)n1nnnc1-c1cc(Cl)cc(Cl)c1`, the AC50 is 8.91 µM (active).

As for `CS(=O)(=O)N1CCC[C@@]2(CCN(c3ccccn3)C2)C1`, the AC50 result was “inactive”.

In the case of `COc1ncc2nc(C)c(=O)n(-c3ccccc3)c2n1`, the AC50 was 5.01 µM (active).

As for `COC(=O)C(NS(=O)(=O)c1ccc(NC(C)=O)cc1)C(C)C` (centres undefined), the AC50 entry is “inactive”.

For `N#CCCn1cc(/C=N/O)c(-c2ccc(Cl)cc2)n1`, the AC50 was 0.891 µM (active).

On to `CCNc1ncc2nc(-c3cn(C)c4ccccc34)c(=O)n(CCC#N)c2n1`, for which the AC50 is 5.01 µM (active).

`CC1CC(C)CN(CCCNC(=O)C2CCCN(c3nnc(N4CCCC4=O)s3)C2)C1` (centres undefined): the AC50 result was “inactive”.

Take `O=C(NCc1ccccc1Cl)c1ccc2c(=O)n(CCCN3CCCC3=O)c(=S)[nH]c2c1`: the AC50 result is “inactive”.

For `C/C(=C\C1CCCCC1)C(NC(=O)c1ccc(C(F)(F)F)cc1)c1ccc(-c2ccccc2)cc1` (centres undefined), the AC50 result was “inactive”.

With `O=C(Cc1ccc(Cl)cc1)N1CCN(C(=O)c2ccco2)CC1`, the AC50 result was “inactive”.

For the compound `COCC(=O)N(C)c1nnc(-c2ccc([N+](=O)[O-])cc2)s1`, the AC50 was 3.16 µM (active).

Consider `CC[N+](C)(C)c1cccc(O)c1`, for which the activity, negative = inhibition was -2.3% [at 25.6 µM] (inactive).

Consider `CCN(CC)CCNC(=O)c1cc(S(C)(=O)=O)ccc1OC`, for which the AC50 entry is “inactive”.

As for `N#Cc1cccc(-c2nccc(-n3ccnc3)n2)c1`, the concentration at half-maximal activity (AC50) was 0.2 µM (active).

For the compound `CCOc1ccccc1-n1nnnc1SCC(=O)Nc1cc(C)on1`, the activity, negative = inhibition was -7% [at 11.4 µM] (inactive).

With `O=C(c1cc(Cl)c(=O)n(Cc2ccc(Cl)cc2)c1)N1CCOCC1`, the AC50 result was “inactive”.

As to `CCOC(=O)C1CCN(C(=O)c2ccccc2NC(C)=O)CC1`, the AC50 result was “inactive”.

As for `Cc1ccc(CNC(=O)Cc2csc(Nc3nc(=S)[nH]c4ccccc34)n2)cc1`, the concentration at half-maximal activity (AC50) was 3.16 µM (active).

`CN(Cc1ccco1)c1ccnc(-c2cccc(C#N)c2)n1`: the AC50 is 0.398 µM (active).

On to `COc1ccc(/C=C(\C#N)C(N)=O)c(OC)c1`, for which the half-maximal activity concentration (AC50) was 1.58 µM (active).

On to `Clc1ccccc1C(Nc1cnccn1)Nc1cnccn1`, for which the activity, negative = inhibition was -18% [at 2.29 µM] (inactive).

On to `Cc1ccc(-c2nn3c(C)nnc3c3ccccc23)cc1S(=O)(=O)NCc1ccccc1`, for which the AC50 result is “inactive”.

Take `Cc1ccc(S(=O)(=O)c2cc(N3CCOCC3)nc(-c3ccccc3)n2)cc1`: the concentration at half-maximal activity (AC50) was 4.47 µM (active).

For `O=C(c1csnn1)N1CCC2(CC1)CN(Cc1cc(C(F)(F)F)cc(C(F)(F)F)c1)C2`, the AC50 entry was “inactive”.

For the compound `C[C@]12C=CC(=O)C=C1CC[C@@H]1[C@H]3C[C@@H](O)[C@](O)(C(=O)CO)[C@@]3(C)C[C@H](O)[C@]12F`, the AC50 result is “inactive”.

As for `CCOC(=O)Cn1c(-c2ccccc2)nc2ccccc2c1=O`, the AC50 was 0.447 µM (active).

Take `O=C(c1cnccn1)N1CCC[C@@]2(CCN(Cc3cc(C(F)(F)F)cc(C(F)(F)F)c3)C2)C1`: the AC50 result is “inactive”.

For `COc1ccc(CCCO[C@@H](Cn2ccnc2)c2ccc(OC)cc2)cc1`, the AC50 was 0.0158 µM (active).

For `CC(C)Oc1cccc(C(=O)NC(=S)N2CCN(c3ccc(C(F)(F)F)cc3[N+](=O)[O-])CC2)c1`, the AC50 entry was “inactive”.

For `COc1ccc(N2C(=O)CC(S/C(N)=N/N=C(\C)c3cccs3)C2=O)cc1` (centres undefined), the half-maximal activity concentration (AC50) is 2.51 µM (active).

Turning to `C[C@@]12CCC(=O)C=C1CC[C@H]1[C@@H]2[C@@H](O)C[C@]2(C)[C@@H]1CC[C@@]2(O)C(=O)CO`, the activity, negative = inhibition was -23.6% [at 11.4 µM] (inactive).

As to `CC(=O)c1cc(C)ccc1OC(=O)CCN1C(=O)C2C3c4ccccc4C(c4ccccc43)C2C1=O` (centres undefined), the concentration at half-maximal activity (AC50) is 15.8 µM (active).

As for `Cc1nc(S(=O)(=O)N(C)c2ccccc2)c(C#N)c(C)c1Cl`, the AC50 is 15.8 µM (active).

With `CC1CCC(O)([C@](C)(C(=O)O)c2ccccc2)CC1` (some centres undefined), the activity, negative = inhibition is -4.6% [at 11.4 µM] (inactive).

For `CC(Cc1ccccc1)NC(=O)CSc1nc2nc3c(cc2c(=O)n1-c1ccccc1)COC(C)(C)C3` (centres undefined), the AC50 entry was “inactive”.

Turning to `O=C(NCc1ccccc1)C(c1ccc(F)cc1)N(Cc1ccco1)C(=O)c1ccccn1` (centres undefined), the AC50 result is “inactive”.

As for `Cc1ccccc1C1C(C#N)=C2N=C(N)c3c(sc4c3CCCCC4)N2C2=C1C(=O)CC(C)(C)C2` (centres undefined), the AC50 result is “inactive”.

Consider `O=C1NCCN1Cc1ccccc1F`, for which the concentration at half-maximal activity (AC50) was 3.55 µM (active).

Take `CCOC(=O)c1cc(NC(=O)c2ccc(OC)cc2)c(=O)oc1-c1ccccc1`: the AC50 result was “inactive”.

`Cc1ccccc1-c1cncnc1NCc1ccccc1`: the half-maximal activity concentration (AC50) is 12.6 µM (active).
